# Like-named read-outs stand apart in the source and are kept apart here.
# Columns and labels:
# CDC2L2 = settings: concentration: 1 μM, replicates: in singlicate; n = 1
# CDC2L5 = system: T1, CDC2L5; settings: n = 1
# T1 construct: gene CDK13
# CDK11 = system: T2, CDK11; settings: concentration: 1 μM, replicates: in singlicate; n = 1
# T2 construct: gene CDK19
# CDK2 = settings: concentration: 1 μM, replicates: in singlicate; n = 1
# CDK3 = settings: concentration: 1 μM, replicates: in singlicate; n = 1
# CDK4-cyclinD1 = settings: n = 1
# CDK4-cyclinD3 = settings: n = 1
# CDK4 = settings: n = 1
# CDK5 = settings: concentration: 1 μM, replicates: in singlicate; n = 1
# CDK7 = settings: concentration: 1 μM, replicates: in singlicate; n = 1
# CDK8 = settings: concentration: 1 μM, replicates: in singlicate; n = 1
# CDK9 = settings: concentration: 1 μM, replicates: in singlicate; n = 1
# CDKL1 = settings: concentration: 1 μM, replicates: in singlicate; n = 1
# CDKL2 = settings: concentration: 1 μM, replicates: in singlicate; n = 1
# CDKL3 = settings: concentration: 1 μM, replicates: in singlicate; n = 1
# CDKL5 = settings: concentration: 1 μM, replicates: in singlicate; n = 1
# CHEK1 = settings: concentration: 1 μM, replicates: in singlicate; n = 1
# CHEK2 = settings: concentration: 1 μM, replicates: in singlicate; n = 1
# CIT = settings: concentration: 1 μM, replicates: in singlicate; n = 1
# CLK1 = settings: concentration: 1 μM, replicates: in singlicate; n = 1
# [1] = concentration: 1 μM, replicates: in singlicate
# 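Further: KINOMEscan kinase panel screen.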
compound,measurement,setting,value
Cc1cccc(Nc2nc(NCCN)ncc2C(N)=O)c1 [GSK1292139],%Inh,CDC2L2,18%
same,%Inh,CDC2L5; [1],0%
same,%Inh,CDK11,0%
same,%Inh,CDK2,0%
same,%Inh,CDK3,5%
same,%Inh,CDK4-cyclinD1; [1],0%
same,%Inh,CDK4-cyclinD3; [1],6%
same,%Inh,CDK4; [1],35%
same,%Inh,CDK5,0%
same,%Inh,CDK7,24%
same,%Inh,CDK8,37%
same,%Inh,CDK9,0%
same,%Inh,CDKL1,0%
same,%Inh,CDKL2,7%
same,%Inh,CDKL3,0%
same,%Inh,CDKL5,0%
same,%Inh,CHEK1,82%
same,%Inh,CHEK2,75%
same,%Inh,CIT,80%
same,%Inh,CLK1,23%
Cn1cc(-c2cnc(N)c3c(-c4ccc5c(c4)CCN5C(=O)Cc4ccccc4)csc23)cn1 [GSK2593074],%Inh,CDC2L2,1%
same,%Inh,CDC2L5; 1 µM,0%
same,%Inh,CDK11,18%
same,%Inh,CDK2,0%
same,%Inh,CDK3,1%
same,%Inh,CDK4-cyclinD1; 1 µM,0%
same,%Inh,CDK4-cyclinD3; 1 µM,0%
same,%Inh,CDK4; 1 µM,0%
same,%Inh,CDK5,2%
same,%Inh,CDK7,19%
same,%Inh,CDK8,19%
same,%Inh,CDK9,0%
same,%Inh,CDKL1,9%
same,%Inh,CDKL2,0%
same,%Inh,CDKL3,4%
same,%Inh,CDKL5,0%
same,%Inh,CHEK1,9%
same,%Inh,CHEK2,0%
same,%Inh,CIT,0%
same,%Inh,CLK1,15%
COc1ccc(C)c(Nc2ccnc(Nc3ccc(-c4cnc[nH]4)cc3)n2)c1.Cl [GW784041],%Inh,CDC2L2,16%
same,%Inh,CDC2L5; [1],0%
same,%Inh,CDK11,2%
same,%Inh,CDK2,0%
same,%Inh,CDK3,3%
same,%Inh,CDK4-cyclinD1; [1],0%
same,%Inh,CDK4-cyclinD3; [1],0%
same,%Inh,CDK4; [1],0%
same,%Inh,CDK5,0%
same,%Inh,CDK7,0%
same,%Inh,CDK8,35%
same,%Inh,CDK9,0%
same,%Inh,CDKL1,44%
same,%Inh,CDKL2,0%
same,%Inh,CDKL3,0%
same,%Inh,CDKL5,1%
same,%Inh,CHEK1,0%
same,%Inh,CHEK2,0%
same,%Inh,CIT,0%
same,%Inh,CLK1,18%
Cc1nn2c(=O)cc(N3CCO[C@H](C)C3)nc2n1Cc1cccc(Cl)c1Cl [GSK2373693],%Inh,CDC2L2,4%
same,%Inh,CDC2L5; [1],0%
same,%Inh,CDK11,3%
same,%Inh,CDK2,54%
same,%Inh,CDK3,76%
same,%Inh,CDK4-cyclinD1; [1],53%
same,%Inh,CDK4-cyclinD3; [1],2%
same,%Inh,CDK4; [1],13%
same,%Inh,CDK5,0%
same,%Inh,CDK7,0%
same,%Inh,CDK8,0%
same,%Inh,CDK9,2%
same,%Inh,CDKL1,1%
same,%Inh,CDKL2,11%
same,%Inh,CDKL3,0%
same,%Inh,CDKL5,0%
same,%Inh,CHEK1,26%
same,%Inh,CHEK2,0%
same,%Inh,CIT,21%
same,%Inh,CLK1,55%
Cc1cc(-c2ccnc(Nc3cccc(C#N)c3)n2)cc(C)c1O [GSK1440913],%Inh,CDC2L2,51%
same,%Inh,CDC2L5; [1],0%
same,%Inh,CDK11,0%
same,%Inh,CDK2,68%
same,%Inh,CDK3,30%
same,%Inh,CDK4-cyclinD1; [1],42%
same,%Inh,CDK4-cyclinD3; [1],22%
same,%Inh,CDK4; [1],0%
same,%Inh,CDK5,18%
same,%Inh,CDK7,61%
same,%Inh,CDK8,30%
same,%Inh,CDK9,52%
same,%Inh,CDKL1,1%
same,%Inh,CDKL2,89%
same,%Inh,CDKL3,99.1%
same,%Inh,CDKL5,24%
same,%Inh,CHEK1,0%
same,%Inh,CHEK2,0%
same,%Inh,CIT,94%
same,%Inh,CLK1,99%
CCNC(=O)/C=C/c1n[nH]c2cc(Sc3ccccc3C(=O)NC)ccc12,%Inh,CDC2L2,0%
same,%Inh,CDC2L5; [1],9%
same,%Inh,CDK11,10%
same,%Inh,CDK2,0%
same,%Inh,CDK3,39%
same,%Inh,CDK4-cyclinD1; [1],0%
same,%Inh,CDK4-cyclinD3; [1],0%
same,%Inh,CDK4; [1],1%
same,%Inh,CDK5,41%
same,%Inh,CDK7,23%
same,%Inh,CDK8,20%
same,%Inh,CDK9,13%
same,%Inh,CDKL1,17%
same,%Inh,CDKL2,26%
same,%Inh,CDKL3,17%
same,%Inh,CDKL5,15%
same,%Inh,CHEK1,0%
same,%Inh,CHEK2,0%
same,%Inh,CIT,0%
same,%Inh,CLK1,17%
COc1ccc(NC(=O)c2ccoc2)cc1-c1ccc(C(=O)NCC2CC2)cc1 [GW810437],%Inh,CDC2L2,6%
same,%Inh,CDC2L5; [1],16%
same,%Inh,CDK11,11%
same,%Inh,CDK2,0%
same,%Inh,CDK3,2%
same,%Inh,CDK4-cyclinD1; [1],0%
same,%Inh,CDK4-cyclinD3; [1],0%
same,%Inh,CDK4; [1],15%
same,%Inh,CDK5,0%
same,%Inh,CDK7,26%
same,%Inh,CDK8,38%
same,%Inh,CDK9,16%
same,%Inh,CDKL1,11%
same,%Inh,CDKL2,0%
same,%Inh,CDKL3,2%
same,%Inh,CDKL5,6%
same,%Inh,CHEK1,0%
same,%Inh,CHEK2,0%
same,%Inh,CIT,0%
same,%Inh,CLK1,0%
COC(=O)Nc1nc2ccc(Oc3ccc(NC(=O)Nc4cc(C(F)(F)F)ccc4F)cc3)cc2[nH]1.Cl [GW654607],%Inh,CDC2L2,4%
same,%Inh,CDC2L5; [1],6%
same,%Inh,CDK11,87%
same,%Inh,CDK2,30%
same,%Inh,CDK3,18%
same,%Inh,CDK4-cyclinD1; [1],0%
same,%Inh,CDK4-cyclinD3; [1],0%
same,%Inh,CDK4; [1],26%
same,%Inh,CDK5,17%
same,%Inh,CDK7,97.4%
same,%Inh,CDK8,84%
same,%Inh,CDK9,0%
same,%Inh,CDKL1,21%
same,%Inh,CDKL2,96.7%
same,%Inh,CDKL3,100%
same,%Inh,CDKL5,0%
same,%Inh,CHEK1,0%
same,%Inh,CHEK2,16%
same,%Inh,CIT,87%
same,%Inh,CLK1,52%

# — PMC5540273 (PLoS ONE, 2017)
